From PubChem BioAssay AID720597 (Broad Institute, 2013) come the findings set out here.

Structures are written as SMILES. Results with a measured potency or affinity are listed apart. Calls of active or inactive are those of the source.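 Rule for the calls: active = fitted half-maximal dose no more than twice the top valid tested dose, for compounds that lower signal; inconclusive = fit invalid, or curve flat with activity between -70 and -30; inactive = potency past limit, curve flat within ±30, or signal increasing.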

NAD-dependent protein deacylase sirtuin-5, mitochondrial (Homo sapiens), sequence (Q9NXA8 whole entry, looked up): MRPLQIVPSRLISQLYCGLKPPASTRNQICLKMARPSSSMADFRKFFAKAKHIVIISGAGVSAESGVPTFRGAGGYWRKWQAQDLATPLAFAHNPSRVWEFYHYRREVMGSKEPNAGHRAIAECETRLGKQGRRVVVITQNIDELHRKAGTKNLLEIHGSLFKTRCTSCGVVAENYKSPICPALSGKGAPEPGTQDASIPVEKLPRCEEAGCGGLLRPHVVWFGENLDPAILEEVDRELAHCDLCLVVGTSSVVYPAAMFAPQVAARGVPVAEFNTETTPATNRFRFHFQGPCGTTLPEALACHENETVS

This test concerns the target NAD-dependent protein deacylase sirtuin-5, mitochondrial (Homo sapiens) (UniProt Q9NXA8). The test can be described thus: SIRT5 deacylase inhibitors, dose response, biochemical, fluorescence imaging, cherry-pick, set 6 (AID 720597).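 Note: lower AMC signal can also come from blocking the trypsin step.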 As to conditions: Purified SirT5, succinyl-peptide-AMC/trypsin fluorescence; series mostly up to 15 µM.
On to `Cc1ccc(S(=O)(=O)N[C@@H]2CC[C@@H](CC(=O)N3CCN(c4ccccc4)CC3)O[C@@H]2CO)cc1`, for which the compound was classed as inactive.
In the case of `Cc1ccc(S(=O)(=O)N(C)C[C@H]2OCCCC[C@@H](C)Oc3ccc(NS(=O)(=O)c4ccc(Cl)cc4)cc3C(=O)N([C@H](C)CO)C[C@H]2C)cc1`, the result was inactive.
Take `C[C@@H]1CN([C@H](C)CO)C(=O)c2cc(NC(=O)NC3CCCCC3)ccc2O[C@@H](C)CCCCO[C@@H]1CN(C)Cc1ccc(Cl)c(Cl)c1`: the compound was called inactive.
For the compound `COc1ccc(CN(C)C[C@H]2OCCCC[C@@H](C)Oc3ccc(NC(=O)NC4CCCCC4)cc3C(=O)N([C@H](C)CO)C[C@H]2C)cc1`, the result was inactive.
As for `CC(C)CC#Cc1ccc2c(c1)O[C@H](CN(C)S(=O)(=O)c1cccc(F)c1)[C@H](C)CN([C@H](C)CO)S2(=O)=O`, the result was inactive.
In the case of `O=C(C[C@@H]1CC[C@H](NS(=O)(=O)c2ccc(F)cc2)[C@H](CO)O1)N1CCN(c2ccccc2)CC1`, the compound was called inactive.
To `CCCC(=O)Nc1ccc2c(c1)OC[C@H](C)N(Cc1ccccc1)C[C@@H](C)[C@H](OC)CN(C)C2=O` belongs “inactive”; to `COc1ccc(S(=O)(=O)Nc2ccc3c(c2)C(=O)N([C@H](C)CO)C[C@H](C)[C@@H](CN(C)Cc2ccc(Oc4ccccc4)cc2)O3)cc1`, “inactive”; to `Cc1ccc(-c2ccc(C3[C@@H]4CN(S(=O)(=O)c5cccc(C)c5)C[C@H]3N4)cc2)cc1` (stereo not given in full), “inactive”.
As to `COc1ccc(S(=O)(=O)N(C)C[C@H]2Oc3cc(C#CC4CC4)ccc3S(=O)(=O)N([C@@H](C)CO)C[C@H]2C)cc1`, the compound was called inactive.
